# Source: PubChem BioAssay (National Center for Advancing Translational Sciences (NCATS))
# The entries come from a sample that favours hits as a whole.
# VP16 counter – counter-screen for ROR gamma inhibitors: Gal4-VP16 reporter; Potency, µM (top dose mostly 53.6 µM), without a hit: top-dose activity, negative = inhibition, actives largely listed as inhibitors; hit rate 3.5% among 310,000; AID 2546; Drosophila S2 Gal4-VP16 UAS-luciferase, luminescence, 20 h;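 further: Gal4-VP16 expression switched on by copper sulfate through the metallothionein promoter; potency means the concentration at half of the fitted maximal effect; on the % scale 0 is the no-effect control and ±100 the full control effect; nearly all actives have a fitted effect of over 50% in size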
# Giardia killer – Giardia lamblia killing; Giardia lamblia trophozoite viability; activity change, % at 7.66 µM, hits read low; hit rate 0.15% among 340,000; AID 540267; in the data active means activity change below about -80%; inconclusive means between about -30% and that limit;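 further: parasites exposed to compound for two days anaerobically before the ATP read; on the % scale 0 is the no-effect control and ±100 the full control effect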
#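 Viability, read as ATP luminescence: trophozoites at 100 cells/well, compound added, 48 hrs anaerobic at 37 deg C, then 15-30 min room-temperature development before reading.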
# Integrin act MD – activators of alpha7 integrin expression for muscular dystrophy; AID 624291; Potency, µM (doses to about 38.3 µM), inactives show top-dose activation, actives largely listed as activators; hit rate 0.064% among 350,000; alpha7betagal myoblasts, beta-gal FDG fluorescence, 48 h;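 further: potency means the concentration at half of the fitted maximal effect; 100% = response of the positive control SU9516; nearly all actives have a fitted effect of over 60% in size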
#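 alpha7betagal+/- myoblasts (passage 13, 250/well) treated 48 h at 37C with compounds at 1:260 dilution of DMSO stock. Lysed, then beta-galactosidase activity read as FDG fluorescence (ex 480/em 540) after 30 min, with pre-read for autofluorescence.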
# RORgamma inh – ROR gamma (mouse) transcription inhibition. P51450. Drosophila S2 Gal4-RORgamma UAS-luciferase reporter, 20 h. Potency, µM (titrated, usually from 53.6 µM), for the others: at the top dose activity change, negative = inhibition, most hits filed as inhibitors. hit rate 5.4% among 310,000; further: potency means the concentration at half of the fitted maximal effect; on the % scale 0 is the no-effect control and ±100 the full control effect; nearly all actives have a fitted effect of over 60% in size
# Target sequence (P51450 whole entry, looked up, the tested form may be a part): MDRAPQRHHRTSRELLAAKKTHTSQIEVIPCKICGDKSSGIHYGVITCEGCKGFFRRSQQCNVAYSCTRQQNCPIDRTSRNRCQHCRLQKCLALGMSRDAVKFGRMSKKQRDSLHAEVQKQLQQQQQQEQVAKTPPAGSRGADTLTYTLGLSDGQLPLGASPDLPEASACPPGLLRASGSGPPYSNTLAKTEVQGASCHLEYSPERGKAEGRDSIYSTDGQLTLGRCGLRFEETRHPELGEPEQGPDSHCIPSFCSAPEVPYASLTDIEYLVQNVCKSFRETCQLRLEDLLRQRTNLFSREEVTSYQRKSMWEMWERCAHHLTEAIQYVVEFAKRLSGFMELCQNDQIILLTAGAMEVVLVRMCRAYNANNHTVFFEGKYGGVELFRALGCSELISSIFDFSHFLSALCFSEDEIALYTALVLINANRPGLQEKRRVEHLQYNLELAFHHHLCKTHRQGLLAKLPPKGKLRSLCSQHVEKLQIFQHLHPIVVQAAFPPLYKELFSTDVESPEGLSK
#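 Drosophila S2 cells stably expressing Gal4-DBD/mouse RORγ fusion under metallothionein promoter plus UAS-luciferase; compound 1 h, then 700 uM CuSO4 induction for 20 h at ambient temperature; inhibition read as reduced luminescence.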
# ERG-DNA inh – inhibitors of human ERG Ets domain-DNA interaction; P11308; fluorescence polarization, His-ERG Ets domain / labelled DNA; Potency, µM (top dose mostly 76.9 µM), without a hit: top-dose FP activity, negative = inhibition, usual class: inhibitors; hit rate 0.028% among 370,000; AID 624246; active means well fitted inhibition curve with a large enough effect in the polarisation, with a control signal flat; inconclusive means small, poorly fitted or top-dose-only effect, or effect the other way, or a change in a side signal; inactive means no such curve, though single readings can be large or run the other way; the % refers to the polarisation;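 further: polarization taken with two DNA probes labelled with fluorescein and Texas red; potency means the concentration at half of the fitted maximal effect; % of control where 0% means no effect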
#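 His-tagged ERG Ets domain (1 uM in the protein solution; 300mM KCl, 50mM Tris-HCl, 1mM EDTA, 1mM DTT, pH 7.5) received compound, then a probe mix of 5 nM fluorescein-DNA and 100nM Texas-615-DNA. Fluorescence polarization was read for both dyes.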
# Active calls of the source: *; ? = inconclusive; . = no result given; [ ] = another dose, or the depositor's remark. Unless noted, the call rests on the fitted dose curve; in most records, active means well fitted curve in the direction sought with a large enough effect; inconclusive means small, poorly fitted or top-dose-only effect, or another doubt; inactive means no such curve, though single readings can be large; an effect the other way counts as inactive or inconclusive.
SMILES,VP16 counter,Giardia killer,Integrin act MD,RORgamma inh,ERG-DNA inh
Cc1ccc2nc(-c3ccc(NC(=O)COC(=O)c4cncc(Br)c4)cc3)sc2c1,10µM*,-21,-12%,1.3µM*,-5%
Cc1nn2c(NCCN(C)C)c3c(nc2c1-c1ccccc1)CCCC3,0.45µM*,-6,-48%,?,-6%
O=[N+]([O-])c1ccccc1/C=N\Nc1nccs1,-14%,-2,-22%,-32%,-3%
C=CCN(CC=C)C(=S)NC(=O)/C=C/c1ccc(C)cc1,?,13,-28%,6.3µM*,-9%
N#Cc1ccc(NC(=S)Nc2ccccc2)cc1,-2%,3,9%,-17%,-5%
CCNC(=S)NN=C1c2ccccc2-c2ccccc21,3.2µM*,-5,20%,1.8µM*,-5%
S=c1[nH]nc(Cc2c[nH]c3ccccc23)o1,-13%,10,-8%,-7%,.
CCCc1nc(SC)[nH]c(=O)c1C,-7%,25,10%,1%,3%
OC[C@H]1O[C@H](n2cnc3c(NC4CCCC4)nc(Cl)nc32)[C@@H](O)[C@@H]1O,-10%,.,.,22%,.
COc1cc2c(cc1OC)C1O[C@](CCCCN3C(=O)c4ccccc4C3=O)(C2)OC2=C1C(=O)CC(C)(C)C2,-5%[10 µM],.,.,28%[10 µM],.
CCC1=NN(C(=O)CCc2ccc3c(c2)OCO3)C(O)(C(F)(F)F)C1 (centres undefined),3%,4,6%,11µM*,0%
C/C(=N\NC(=S)NC1CCCCC1)c1ccc(Cl)c(Cl)c1,2.8µM*,-4,25%,1.4µM*,4%
FC(F)(F)Sc1ccc(NC(=S)NCc2ccccc2)cc1,?,6,-65%,13µM*,-3%
CCNC(=S)N/N=C/c1ccc(OCC(=O)Nc2ccc(C)cc2)cc1,?,1,-8%,18µM*,-1%
Cc1cccc(NC(=O)c2nc[nH]c2C(=O)N[C@@H](Cc2ccccc2)C(=O)OCc2ccccc2)c1,10µM*,8,0%,2.2µM*,15%
CCc1ccc(-c2nc(CS(=O)CC(=O)NCc3ccccc3)c(C)o2)cc1 (centres undefined),-3%,3,12%,?,14%
CCOc1ccc(CNC(=O)CCC(=O)n2ncc3ccc(Cl)cc32)cc1,-11%,-10,-16%,17%,-7%
CCN1CCN(Cc2ccc(NC(=O)c3ccc(C)c(NC(=O)c4c[nH]c5cc(C(F)(F)F)ccc5c4=O)c3)cc2C(F)(F)F)CC1,11µM*,-24,-59%,6.3µM*,8%
N=c1c2c(-c3ccccc3)c(-c3ccccc3)n(Cc3ccccc3)c2ncn1CCCn1ccnc1,10µM*,12,-54%,10µM*,8%
O=C(N/N=C/c1ccc(F)cc1)c1ccncc1,-4%,23,3%,-3%,2%
Cc1cc(C(=O)NC2CCCc3c2cnn3-c2ccc(C(C)(C)C)cc2)nn1C (centres undefined),11µM*,-3,-41%,?,1%
COc1ccc(/C=N/N=C2/NC(=O)C(c3ccccc3)S2)c(OC)c1 (centres undefined),-3%[0.365 µM],-12,-18%,14µM*,-6%
Cc1cc2c(=O)n(Cc3ccco3)c(SCC(=O)c3ccc(Cl)s3)nc2s1,?,1,-30%[7.66 µM],?,13%
CSCC[C@@H]1NC(=O)C/C=C\[C@@H](C)COC(=O)[C@@H](C)COC1=O,-4%[10 µM],.,.,4%[10 µM],.
CCCN(Cc1cccs1)C(=O)Nc1ccccc1C,.,.,.,.,-4%
SMILES,VP16 counter,Giardia killer,Integrin act MD,RORgamma inh,ERG-DNA inh
C=CCn1c(O)c(C2=c3ccccc3=NC2=O)c2ccccc21,4µM*,-13,-55%,4.5µM*,2%
O=C1NC[C@@H](Cc2cccc3ccccc23)N(CCCCC2CCCCC2)C1=O,.,-12,-32%,.,-4%
CCOC(=O)c1c(NC(=S)NC)sc2c1CC(C)(C)SC2,0.89µM*,14,-8%,0.4µM*,5%
CCCc1c(C(=O)N/N=C/c2ccc(C)s2)nnn1-c1nonc1N,2.8µM*,-21,2%,1µM*,5%
COc1ccc(Br)cc1/C=N/n1c(C)nc2ccccc2c1=O,0%,8,17%,17%,-1%
CC(=O)NNC(=O)CC(=O)Nc1nc(C23CC4CC(CC(C4)C2)C3)cs1,1%,-11,-48%,-6%,-3%
Cc1c(Cl)cccc1NC(=O)CNC(=O)C1CCN(C(=O)Nc2ccccc2)CC1,.,7,27%,.,-3%
COc1ccc(C2CC(c3ccccc3)Oc3cc4c(cc32)OCO4)cc1 (centres undefined),-16%,-8,.,5%,.
O=C(NC1CCCCC1)c1ccc(CNc2nc(=S)[nH]c3ccccc23)cc1,2%,-22,-16%,13µM*,-7%
Cc1ccc(C(=O)NC2CCCCCCC2)c(Cl)c1,8.9µM*,?,94%,7.1µM*,5%
CCOC(=O)N1CCN(S(=O)(=O)c2ccc(C(=O)NNc3nc4ccc(Cl)cc4s3)cc2)CC1,?,-9,-41%,7.1µM*,7%
CCc1ccc(NC(=O)CSc2ccc3nc(-c4ccc(OC)cc4)cn3n2)cc1,.,.,.,.,-1%
COc1ccc([C@H]2C[C@@H](O)[C@H](n3cc(COC(=O)c4ccccc4)nn3)CN2CC2CCCCC2)cc1,.,.,-51%,.,.
Cc1cccc(NC(=S)N2CCN(c3ccc(F)cc3)CC2)c1,?,-20,-12%,8.9µM*,1%
O=C(Nc1ccc(Cl)c([N+](=O)[O-])c1)c1ccc(NCCCN2CCOCC2)c([N+](=O)[O-])c1,?,?,15%,5µM*,-9%
O=Nc1ccc(NOC(=O)c2ccccc2Br)cc1,?,-12,12%,?,-5%
CCN1CNC(=S)N(CCc2ccccc2)C1,13µM*,2,-22%,8.9µM*,3%
Fc1ccc(CNC(=S)NCc2cccc(Cl)c2)cc1,?,-9,1%,45%,-3%
Cc1cccc2sc(NNC(=O)c3ccc4c(c3)OCCO4)nc12,13µM*,-18,1%,7.9µM*,7%
O=C(CCN1C(=O)c2ccccc2C1=O)Nn1cnnc1,-12%,-17,-15%,-27%[10 µM],-5%
S=C(NCC1CCCO1)Nc1ccccc1Cl (centres undefined),16%,0,-26%,?,2%
COc1ccc(C(C)NC(=S)NC2CCCC2)cc1OC (centres undefined),?,-25,-32%,?,-7%
CCOc1cc(OCC)cc(C(=O)NC(=S)Nc2cccc(C(F)(F)F)c2)c1,0%,-16,-4%,5µM*,-5%
COc1ccc(/C=C(\C#N)C(=O)OCC(=O)NC(C)c2ccccc2)cc1 (centres undefined),0%,-2,11%,-4%,3%
O=C(CCc1ccccc1)NC(=S)Nc1ccccc1[N+](=O)[O-],11µM*,-13,-16%,10µM*,-17%
COc1ccc(-c2n[nH]c(C)c2-c2cscn2)c(O)c1,-26%,-10,41%,?,0%
COc1ccc(-n2c(SCC(=O)Nc3cccc4ccccc34)nc(O)cc2=O)cc1,12%,4,5%,35µM*,13%
O=C(Nc1nnc(-c2ccc(F)cc2)o1)c1cc(Cl)sc1Cl,2.5µM*,-4,1%,3.2µM*,-2%
